Among the data in PubChem BioAssay are composite z-score and z-score values, retold here.

The subject of assay [1] is PRMT1 (protein arginine N-methyltransferase 1). Kind of assay: small molecules binding arginine methyltransferase PRMT1 – biochemical, small-molecule microarray, 635 nm fluorescence, primary screen (AID 1088).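 Note: binding of Prmt1 protein to compounds spotted on small-molecule microarray slides.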 Particulars: higher = more signal.
Assay [2] is described as follows: growth effects on S. cerevisiae YJM789 – YJM789 clinical isolate, OD600, 24 h, basal, primary screen (AID 1089).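 Note: growth of clinical yeast isolate S. cerevisiae YJM 789 seeded 1000 cells per well; test concentration not given here.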 The note with it: higher = more signal, called active from +8 up or from −8 down.
Assay [3] in a line: S. pombe growth modifiers, basal conditions – strain 972, OD600, 24 h, no modulator, primary screen (AID 1090).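 Note: basal condition with compound alone and no growth modifier present; test concentration not given here.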 Particulars: S. pombe 972 growth, higher = more signal, called active from +8 up or from −8 down.
Assay [4] is described as follows: budding yeast growth modifiers under rapamycin – strain BY4716, OD600, 96 h, primary screen (AID 1091). Note: test concentration not given here. Particulars: S. cerevisiae BY4716 + rapamycin, higher = more signal, called active from +8 up or from −8 down.
Assay [5] has as its target Torsin-1A-interacting protein 2 (Homo sapiens) (UniProt Q8NFQ8). Nature of the assay: small molecules binding lysate-expressed LULL1 – cell lysate, human LULL1 lysate, 635/667 nm fluorescence, primary screen (AID 1092).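 Note: probe is lysate of COS7 cells overexpressing human LULL1; score merges per-feature 667 nm fluorescence with signal-to-noise.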 The note with it: small-molecule microarray, hLULL1 lysate binding, 635 nm fluorescence; higher = more signal.
Assay [6] can be described thus: optical density change of DRC41 E. coli – strain DRC41, OD650, 24 h, E. coli filamentation project, primary screen (AID 1093).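 Note: MC1000 strain lacking acrAB efflux and sulA so SOS filamentation is blocked; test concentration not given here.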 The note with it: E. coli DRC41 growth, higher = more signal, called active from +8 up or from −8 down.
A short description of assay [7]: probe aLefty2 binding to arrayed compounds – biochemical, biotinylated probe, 635/667 nm fluorescence, primary screen (AID 1094).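 Note: score merges spot fluorescence near 667 nm with spot signal-to-noise ratio.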 The note with it: small-molecule microarray, higher = more signal.
The subject of assay [8] is Noggin (protein binding on small-molecule microarray). Nature of the assay: small molecules binding Noggin protein – biochemical, 635/667 nm fluorescence, primary screen (AID 1095).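 Note: score merges 667 nm feature fluorescence with signal to noise over triplicate slides.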 The note with it: 635 nm fluorescence, higher = more signal.
The target of assay [9] is Neurogenic locus notch homolog protein 3 (Homo sapiens) (UniProt Q9UM47). Kind of assay: small molecules binding NOTCH3 protein – biochemical, 635/667 nm fluorescence, primary screen (AID 1096). Particulars: small-molecule microarray, 635 nm fluorescence, higher = more signal.
Sequence of Neurogenic locus notch homolog protein 3 (Homo sapiens) (Q9UM47 whole entry, looked up): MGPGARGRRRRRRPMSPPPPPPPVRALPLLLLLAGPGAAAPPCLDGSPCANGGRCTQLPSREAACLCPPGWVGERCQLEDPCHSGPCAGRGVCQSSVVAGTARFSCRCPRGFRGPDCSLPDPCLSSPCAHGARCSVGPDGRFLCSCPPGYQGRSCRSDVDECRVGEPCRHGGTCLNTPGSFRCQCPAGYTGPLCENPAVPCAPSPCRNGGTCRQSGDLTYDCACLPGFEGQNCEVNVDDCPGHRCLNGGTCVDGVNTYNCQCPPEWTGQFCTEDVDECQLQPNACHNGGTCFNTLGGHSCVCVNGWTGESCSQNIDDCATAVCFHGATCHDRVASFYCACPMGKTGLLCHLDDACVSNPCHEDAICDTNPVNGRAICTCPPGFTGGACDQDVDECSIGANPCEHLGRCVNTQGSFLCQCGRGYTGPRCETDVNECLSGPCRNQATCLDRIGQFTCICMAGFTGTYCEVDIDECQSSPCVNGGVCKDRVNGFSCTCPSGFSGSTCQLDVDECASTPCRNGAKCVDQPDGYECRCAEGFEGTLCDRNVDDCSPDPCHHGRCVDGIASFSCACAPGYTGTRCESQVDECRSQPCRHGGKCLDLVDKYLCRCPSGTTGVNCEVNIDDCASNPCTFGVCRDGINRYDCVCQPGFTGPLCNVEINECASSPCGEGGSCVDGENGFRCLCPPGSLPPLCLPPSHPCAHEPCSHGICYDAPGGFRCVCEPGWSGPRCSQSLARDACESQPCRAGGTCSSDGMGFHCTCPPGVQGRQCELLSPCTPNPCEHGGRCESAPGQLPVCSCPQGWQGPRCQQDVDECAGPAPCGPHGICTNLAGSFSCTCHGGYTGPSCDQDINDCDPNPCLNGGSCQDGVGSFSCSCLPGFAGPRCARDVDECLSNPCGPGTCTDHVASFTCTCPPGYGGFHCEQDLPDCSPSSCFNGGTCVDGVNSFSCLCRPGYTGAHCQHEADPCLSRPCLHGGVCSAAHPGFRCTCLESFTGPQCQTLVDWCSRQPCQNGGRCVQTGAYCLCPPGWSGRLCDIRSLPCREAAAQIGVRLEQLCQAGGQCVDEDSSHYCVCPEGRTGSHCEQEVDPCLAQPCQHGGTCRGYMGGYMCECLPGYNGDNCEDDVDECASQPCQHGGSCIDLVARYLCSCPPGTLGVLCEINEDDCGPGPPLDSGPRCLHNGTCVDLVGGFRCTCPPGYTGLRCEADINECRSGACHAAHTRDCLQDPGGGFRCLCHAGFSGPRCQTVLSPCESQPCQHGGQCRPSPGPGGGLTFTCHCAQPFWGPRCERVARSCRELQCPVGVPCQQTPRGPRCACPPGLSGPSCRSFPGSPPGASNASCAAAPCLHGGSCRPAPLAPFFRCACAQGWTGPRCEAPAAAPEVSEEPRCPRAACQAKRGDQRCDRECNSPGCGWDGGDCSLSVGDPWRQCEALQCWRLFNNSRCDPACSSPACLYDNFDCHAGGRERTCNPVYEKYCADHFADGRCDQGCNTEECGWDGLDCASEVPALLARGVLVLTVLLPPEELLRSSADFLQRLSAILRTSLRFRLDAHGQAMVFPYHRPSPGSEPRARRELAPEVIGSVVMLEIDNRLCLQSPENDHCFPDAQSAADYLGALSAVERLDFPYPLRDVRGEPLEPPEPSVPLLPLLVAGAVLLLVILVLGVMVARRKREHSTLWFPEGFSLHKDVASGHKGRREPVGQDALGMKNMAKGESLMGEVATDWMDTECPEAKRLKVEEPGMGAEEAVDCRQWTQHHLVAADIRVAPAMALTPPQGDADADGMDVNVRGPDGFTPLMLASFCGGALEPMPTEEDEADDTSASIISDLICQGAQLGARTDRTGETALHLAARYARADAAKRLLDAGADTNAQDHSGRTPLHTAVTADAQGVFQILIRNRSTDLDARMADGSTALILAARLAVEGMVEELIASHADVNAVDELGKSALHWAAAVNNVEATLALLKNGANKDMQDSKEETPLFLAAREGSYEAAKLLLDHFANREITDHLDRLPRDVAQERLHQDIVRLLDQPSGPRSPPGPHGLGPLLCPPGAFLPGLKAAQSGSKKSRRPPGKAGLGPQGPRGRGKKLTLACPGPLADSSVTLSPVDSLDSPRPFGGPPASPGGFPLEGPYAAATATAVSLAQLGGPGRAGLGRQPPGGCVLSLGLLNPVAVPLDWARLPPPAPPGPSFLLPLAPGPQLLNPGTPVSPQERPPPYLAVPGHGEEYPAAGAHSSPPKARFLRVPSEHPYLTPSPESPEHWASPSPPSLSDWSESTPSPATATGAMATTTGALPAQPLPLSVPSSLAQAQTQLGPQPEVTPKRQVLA
A short description of assay [10]: probe aEGFR binding to arrayed compounds – biochemical, biotinylated probe, 635/667 nm fluorescence, primary screen (AID 1097).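 Note: probe is a biotinylated anti-EGFR antibody binding compounds printed on slides; score combines fluorescence near 667 nm and signal to noise of each spot.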 Particulars: small-molecule microarray, higher = more signal.
Assay [11] has as its system Plasmodium falciparum Sir2 (PF13_0152, Sir2A). Nature of the assay: Plasmodium falciparum Sir2A binding compounds – biochemical, small-molecule microarray, 635 nm fluorescence, primary screen (AID 1098).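 Note: score merges spot fluorescence intensity with its signal-to-noise ratio.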 Particulars: fluorescence 635 nm, higher = more signal.
Assay [12] is described as follows: probe aDKK1 binding to arrayed compounds – biochemical, biotinylated probe, 635/667 nm fluorescence, primary screen (AID 1099).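 Note: score merges 667nm spot fluorescence with signal to noise across triplicate slides; reference of the scale not given here.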 Particulars: small-molecule microarray, higher = more signal.
The nature of assay [13]: probe aCHRDL2 binding to arrayed compounds – biochemical, biotinylated probe, 635/667 nm fluorescence, primary screen (AID 1100). Particulars: small-molecule microarray, higher = more signal.
A short description of assay [14]: change in splice reporter luminescence, either direction, cell-based, HEK293, spliceosome inhibition project, primary screen (AID 1101).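 Note: HEK293 cells carrying a splicing-competent luciferase reporter gene; test concentration not given here.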 Particulars: HEK293 splicing luciferase reporter, 24 h, higher = more signal, called active from +8 up or from −8 down. (In general: In a reporter assay the amount or activity of a reporter protein is the signal.)
Assay [15] addresses Fibroblast growth factor 10 (Homo sapiens) (UniProt O15520). Kind of assay: compounds binding fibroblast growth factor 10 – biochemical, small-molecule microarray, 635 nm fluorescence, primary screen (AID 1102). Particulars: FGF10 binding, fluorescence 635 nm, higher = more signal.
The subject of assay [16] is glycogen synthase kinase-3 (GSK3A per assay name; protocol says GSK3B). Kind of assay: compounds binding glycogen synthase kinase-3 – biochemical, small-molecule microarray, 635 nm fluorescence, GSK3A, primary screen (AID 1103). Note: the record names both GSK3A and GSK3B. The note with it: fluorescence 635 nm, higher = more signal.
Assay [17] addresses Epidermal growth factor receptor (Homo sapiens) (UniProt P00533). Kind of assay: compounds binding epidermal growth factor receptor – biochemical, small-molecule microarray, 635 nm fluorescence, primary screen (AID 1104).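 Note: score merges 667 nm emission intensity with spot signal to noise over triplicate slides.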 Particulars: EGFR binding, higher = more signal.
Assay [18] concerns the target Follistatin-related protein 3 (Homo sapiens) (UniProt O95633). Nature of the assay: compounds binding follistatin-related protein 3 – biochemical, small-molecule microarray, 635 nm fluorescence, primary screen (AID 1105).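 Note: score merges emission near 667 nm and signal to noise per printed spot across three slides.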 Particulars: FSTL3 binding, higher = more signal.
The target of assay [19] is Dickkopf-related protein 1 (Homo sapiens) (UniProt O94907). Kind of assay: small molecules binding DKK1 protein – biochemical, small-molecule microarray, 635 nm fluorescence scan, primary screen (AID 1106).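 Note: score merges emission near 667 nm with signal to noise over three replicate slides.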 The note with it: higher = more signal.
Sequence of Dickkopf-related protein 1 (Homo sapiens) (O94907 whole entry, looked up): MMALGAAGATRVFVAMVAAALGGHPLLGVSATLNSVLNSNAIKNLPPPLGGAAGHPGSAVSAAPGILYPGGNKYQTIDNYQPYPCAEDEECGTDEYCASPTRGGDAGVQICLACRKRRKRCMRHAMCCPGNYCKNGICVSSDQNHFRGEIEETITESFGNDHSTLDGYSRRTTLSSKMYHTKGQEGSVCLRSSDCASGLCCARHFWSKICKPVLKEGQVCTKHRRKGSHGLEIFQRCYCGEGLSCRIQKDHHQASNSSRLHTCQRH
In assay [20] the test system is Inhibin beta A chain (activin A). Nature of the assay: small molecules binding activin A – biochemical, small-molecule microarray, 635 nm fluorescence scan, primary screen (AID 1107).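 Note: mouse activin A protein probed at 4.33 µg/mL on printed slides; score merges bound-protein fluorescence near 667 nm with spot signal-to-noise.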 The note with it: INHBA, higher = more signal.

Activity calls are given as the source filed them.

Sequence of Follistatin-related protein 3 (Homo sapiens) (O95633 whole entry, looked up): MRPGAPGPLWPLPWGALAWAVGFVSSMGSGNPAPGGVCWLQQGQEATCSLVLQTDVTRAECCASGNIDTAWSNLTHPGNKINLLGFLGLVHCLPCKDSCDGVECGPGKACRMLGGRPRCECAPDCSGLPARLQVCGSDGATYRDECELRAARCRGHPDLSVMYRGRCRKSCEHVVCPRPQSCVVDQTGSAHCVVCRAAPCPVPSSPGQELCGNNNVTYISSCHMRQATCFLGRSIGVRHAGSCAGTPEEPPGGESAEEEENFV
Sequence of Epidermal growth factor receptor (Homo sapiens) (P00533 whole entry, looked up): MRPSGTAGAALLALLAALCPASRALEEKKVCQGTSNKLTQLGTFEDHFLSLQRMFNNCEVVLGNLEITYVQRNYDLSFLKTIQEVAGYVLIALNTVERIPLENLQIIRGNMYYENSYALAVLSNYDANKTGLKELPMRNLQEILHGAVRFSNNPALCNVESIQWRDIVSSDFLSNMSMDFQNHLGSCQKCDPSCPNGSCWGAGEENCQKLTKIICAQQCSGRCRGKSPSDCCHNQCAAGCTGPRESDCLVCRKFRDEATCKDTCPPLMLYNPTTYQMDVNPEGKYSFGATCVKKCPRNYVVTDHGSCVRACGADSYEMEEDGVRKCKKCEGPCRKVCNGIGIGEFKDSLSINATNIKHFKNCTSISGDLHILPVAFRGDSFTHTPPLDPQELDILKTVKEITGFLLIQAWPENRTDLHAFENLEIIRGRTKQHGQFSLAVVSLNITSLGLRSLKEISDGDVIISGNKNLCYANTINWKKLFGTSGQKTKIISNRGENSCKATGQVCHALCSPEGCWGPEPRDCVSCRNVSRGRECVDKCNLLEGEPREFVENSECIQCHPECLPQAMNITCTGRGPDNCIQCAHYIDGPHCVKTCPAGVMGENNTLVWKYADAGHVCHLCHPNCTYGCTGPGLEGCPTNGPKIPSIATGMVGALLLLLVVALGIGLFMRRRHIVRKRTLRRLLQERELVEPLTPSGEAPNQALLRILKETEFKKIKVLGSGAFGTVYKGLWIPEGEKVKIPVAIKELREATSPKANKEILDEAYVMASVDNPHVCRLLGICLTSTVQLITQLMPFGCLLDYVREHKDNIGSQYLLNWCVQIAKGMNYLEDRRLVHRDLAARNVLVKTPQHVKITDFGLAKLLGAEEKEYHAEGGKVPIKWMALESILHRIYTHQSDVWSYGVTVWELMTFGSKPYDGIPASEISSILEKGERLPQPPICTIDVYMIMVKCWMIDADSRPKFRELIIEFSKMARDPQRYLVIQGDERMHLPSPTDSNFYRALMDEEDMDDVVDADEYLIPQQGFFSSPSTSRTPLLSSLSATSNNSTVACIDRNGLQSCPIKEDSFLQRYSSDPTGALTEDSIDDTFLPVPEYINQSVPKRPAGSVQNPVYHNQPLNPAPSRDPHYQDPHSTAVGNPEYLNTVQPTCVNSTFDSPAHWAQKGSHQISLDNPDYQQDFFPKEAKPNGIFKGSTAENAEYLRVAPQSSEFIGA
Sequence of Torsin-1A-interacting protein 2 (Homo sapiens) (Q8NFQ8 whole entry, looked up): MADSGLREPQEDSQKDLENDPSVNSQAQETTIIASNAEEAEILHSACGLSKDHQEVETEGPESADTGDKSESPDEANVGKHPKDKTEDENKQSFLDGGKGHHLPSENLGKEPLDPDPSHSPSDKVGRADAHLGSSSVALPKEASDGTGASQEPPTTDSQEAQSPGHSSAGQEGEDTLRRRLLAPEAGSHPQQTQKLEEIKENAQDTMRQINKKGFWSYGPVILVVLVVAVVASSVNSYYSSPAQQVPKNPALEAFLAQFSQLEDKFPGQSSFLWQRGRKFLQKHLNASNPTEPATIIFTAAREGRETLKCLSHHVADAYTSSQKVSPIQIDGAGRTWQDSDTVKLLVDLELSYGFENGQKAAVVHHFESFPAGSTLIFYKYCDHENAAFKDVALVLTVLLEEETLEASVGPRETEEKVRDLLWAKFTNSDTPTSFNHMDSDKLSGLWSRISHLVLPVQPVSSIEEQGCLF
Sequence of Fibroblast growth factor 10 (Homo sapiens) (O15520 whole entry, looked up): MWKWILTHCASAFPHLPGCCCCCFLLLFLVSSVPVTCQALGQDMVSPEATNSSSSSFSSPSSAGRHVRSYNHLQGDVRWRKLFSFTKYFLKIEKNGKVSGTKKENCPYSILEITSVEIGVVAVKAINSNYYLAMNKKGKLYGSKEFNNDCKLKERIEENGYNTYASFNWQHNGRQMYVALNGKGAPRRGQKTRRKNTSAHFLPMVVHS

On to `CC(C)=CCCC(C)=CCON=C1C[C@@H](O)[C@@H](O)[C@@H]2[C@@H]3C(=O)N(Cc4ccc5c(c4)OCO5)C(=O)[C@@H]3CC[C@@H]12`, for which the composite z-score in assay [1] is 1.54; in assay [5], 2.06; in [7], 0.0478; in [8] it was 0.837; in [9], 0.983; in [10], -0.0432. In addition, the composite z-score in [11] was 0.769; in assay [12], -0.268; in assay [13], -0.451; in [15], 1.01; in assay [16] it was 0.579; in assay [17], 0.696. Also, the composite z-score in assay [18] was 1.03; in assay [19], 0.915; in [20], 1.3. Further, the z-score in [2] is 0.0718 (inactive); in [3], 1.03 (inactive); in assay [4], -0.864 (inactive); in assay [6] it was 0.813 (inactive); in assay [14], 0.0709 (inactive).
As to `C[C@H]1CC[C@H]2C(=O)O[C@H](CO)CN2[C@@H]1c1ccc(Br)cc1`, the composite z-score was 0.995 in assay [1]; 0.139 in assay [5]; -0.141 in [7]; 0.417 in [8]; -0.811 in [9]; -0.0738 in assay [10]. The composite z-score was -0.233 in assay [11]; -0.198 in assay [12]; -0.372 in [13]; -0.111 in assay [15]; -0.348 in [16]; 0.0844 in assay [17]. The composite z-score is -0.378 in assay [18], -0.106 in [19] and 0.829 in assay [20]. The z-score in assay [2] was -1.57 (inactive); in assay [3], -16.2 (active); in [4], -3.33 (inactive); in [6], 1.88 (inactive); in assay [14] it was -0.202 (inactive).
Consider `COc1ccc(O[C@H]2C=C[C@@H](c3ccccc3)O[C@@H]2COC(=O)NCc2cccc3ccccc23)cc1`, for which the composite z-score in assay [1] was 0.133; in [5], 0.33; in assay [7] it was -0.106; in assay [8] it was 0.0672; in assay [9], -0.574; in [10], -0.122. Besides, the composite z-score in assay [11] was -0.101; in assay [12], 0.0187; in assay [13], 0.173; in assay [15], 0.0748; in assay [16], -0.131; in assay [17], -0.168. The figures for the composite z-score in [18], in assay [19] and in [20] were 0.1, 0.269 and 0.763, respectively. For the same molecule, the z-score in assay [2] was 0.68 (inactive); in assay [3], 0.393 (inactive); in [4], 1.28 (inactive); in assay [6], -0.477 (inactive); in assay [14], -0.134 (inactive).
On to `CCOC(=O)[C@H](Cc1ccccc1)NC(=O)CCC1CC(OC(=O)NCCc2ccc(F)cc2)CC2(CCCC(COC(=O)NCCC(C)C)O2)O1` (stereo not given in full), for which the composite z-score was 1.56 in assay [1]; 2.32 in assay [5]; -0.145 in assay [7]; 1.24 in assay [8]; 1.07 in [9]; -0.0424 in assay [10]. The composite z-score in [11] was 1.16; in assay [12], -0.226; in assay [13], -0.415; in [15], 0.52; in assay [16], 1.01; in [17], 0.396. For the same molecule, the composite z-score in assay [18] was found to be 1.18; in assay [19] it was 0.648; in assay [20], 0.0186. In addition, the z-score was 0.91 (inactive) in assay [2]; 0.902 (inactive) in assay [3]; 0.783 (inactive) in assay [4]; 0.087 (inactive) in assay [6]; -0.0793 (inactive) in assay [14].
Consider `O=C(NCCC[N+]1=CC=NC1c1ccccc1)N1CCCc2nc(-c3ccc(Br)cc3)ccc21` (stereo not given), for which the composite z-score in assay [1] was -0.476; in assay [5] it was 0.0594; in assay [7] it was -0.0616; in [8], 0.232; in [9], -0.378; in assay [10], -0.0183. The composite z-score in [11] is 1.02; in [12] it was -0.128; in assay [13], -0.346; in [15], 0.0448; in assay [16], 0.212; in [17], 0.221. For the same molecule, the composite z-score in assay [18] was -0.0767; in assay [19], 0.42; in assay [20], 0.435. Further, the z-score was -0.435 (inactive) in assay [2]; -1.69 (inactive) in assay [3]; 0.763 (inactive) in assay [4]; 2.39 (inactive) in [6]; -0.106 (inactive) in assay [14].
